PubChem BioAssay (EPA / NIEHS)
Results filed as inconclusive are left out. Active and inactive are the calls of the source. Rule for the calls: active = hit-call score of the fitted dose curve at least 0.9, where 1 is the maximum; inconclusive = response in the unintended direction; inactive = score below 0.9.

The molecules below were run against Estrogen receptor (Homo sapiens) + Estrogen receptor beta (Homo sapiens) (UniProt P03372+Q92731) (assay: OT_ER_ERaERb_1440: Odyssey Thera (OT) 24-hour HEK293T Protein-Complementation Assay for Estrogen Receptor-alpha/-beta Homodimer (AID 2283356);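 note: heteromer of ER alpha and ER beta binding domains; hits raise reporter fluorescence and both agonists and antagonists give an increase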).
Procedure, shortened: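 HEK293T cells stably expressing a PCA pair of ERα LBD (aa 310-547) and ERβ LBD (aa 263-489) were dosed for 24 h. Fluorescence intensity increase versus DMSO vehicle was fitted as gain-of-signal.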

Estrogen receptor (Homo sapiens) + Estrogen receptor beta (Homo sapiens), sequence (P03372 whole entry, looked up, the tested form may be a part): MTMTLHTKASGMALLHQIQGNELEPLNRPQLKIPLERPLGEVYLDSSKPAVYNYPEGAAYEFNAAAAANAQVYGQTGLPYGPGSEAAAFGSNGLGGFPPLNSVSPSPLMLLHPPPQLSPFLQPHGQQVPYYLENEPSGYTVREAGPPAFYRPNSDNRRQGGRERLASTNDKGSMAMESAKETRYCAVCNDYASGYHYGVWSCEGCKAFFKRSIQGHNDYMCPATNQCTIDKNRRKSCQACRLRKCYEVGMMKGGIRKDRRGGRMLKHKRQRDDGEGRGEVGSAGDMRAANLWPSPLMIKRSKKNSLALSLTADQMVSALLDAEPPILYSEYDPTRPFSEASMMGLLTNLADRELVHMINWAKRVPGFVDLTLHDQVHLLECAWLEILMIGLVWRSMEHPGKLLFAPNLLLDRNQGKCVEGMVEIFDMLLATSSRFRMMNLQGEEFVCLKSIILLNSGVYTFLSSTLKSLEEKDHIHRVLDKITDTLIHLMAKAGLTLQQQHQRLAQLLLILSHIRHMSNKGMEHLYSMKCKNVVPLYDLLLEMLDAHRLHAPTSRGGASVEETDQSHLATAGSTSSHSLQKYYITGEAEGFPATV
Estrogen receptor (Homo sapiens) + Estrogen receptor beta (Homo sapiens), sequence (Q92731 whole entry, looked up, the tested form may be a part): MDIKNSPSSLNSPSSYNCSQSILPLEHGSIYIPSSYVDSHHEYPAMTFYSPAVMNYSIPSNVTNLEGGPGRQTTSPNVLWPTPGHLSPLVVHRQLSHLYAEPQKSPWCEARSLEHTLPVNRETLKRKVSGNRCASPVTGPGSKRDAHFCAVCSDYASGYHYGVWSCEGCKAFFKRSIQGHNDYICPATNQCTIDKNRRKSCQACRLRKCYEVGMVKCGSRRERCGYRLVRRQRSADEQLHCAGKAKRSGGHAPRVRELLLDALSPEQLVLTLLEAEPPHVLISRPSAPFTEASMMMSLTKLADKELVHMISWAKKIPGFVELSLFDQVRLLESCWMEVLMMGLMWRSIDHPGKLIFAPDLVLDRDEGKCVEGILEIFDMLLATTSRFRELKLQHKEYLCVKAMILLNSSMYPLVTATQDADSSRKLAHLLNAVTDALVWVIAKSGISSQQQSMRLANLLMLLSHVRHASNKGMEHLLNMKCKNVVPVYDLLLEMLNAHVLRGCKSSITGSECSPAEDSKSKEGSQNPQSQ

Question: `BrCCBr` was tested. Which outcome did it give?
Answer: inactive

Question: For `CCOP(=S)(OCC)Oc1nc(Cl)c(Cl)cc1Cl`, which AC50 is on record?
Answer: 61.5 µM (active)

Question: Which AC50 does the source give for `Clc1ccc(COC(Cn2ccnc2)c2ccc(Cl)cc2Cl)cc1` (stereo not drawn) here?
Answer: 11.8 µM (active)

Question: For `COc1ccc(C=O)cc1OC`, which outcome is on record?
Answer: inactive

Question: How did the outcome turn out when `COC(=O)c1sccc1S(=O)(=O)NC(=O)Nc1nc(C)nc(OC)n1` was run?
Answer: inactive

Question: With `Cn1sc(Cl)cc1=O` as the molecule, how does the outcome read?
Answer: inactive

Question: `C=C(C)C(=O)[O][Sn]([CH2]CCC)([CH2]CCC)[CH2]CCC` was tested. Which outcome did it give?
Answer: inactive

Question: `Cc1ccc2ccccc2c1C` was tested. Which outcome did it give?
Answer: inactive

Question: For `CNC(=O)O/N=C/C(C)(C)S(C)=O` (stereo not drawn), which outcome is on record?
Answer: inactive

Question: Which AC50 does the source give for `CC(C)(c1ccccc1)c1ccc(O)c(C(C)(C)c2ccccc2)c1` here?
Answer: 12 µM (active)

Question: `CCC(=O)C(CC(C)N(C)C)(c1ccccc1)c1ccccc1` (stereo not drawn) was tested. Which outcome did it give?
Answer: inactive

Question: For `O=S(=O)(c1ccc(Cl)cc1)c1ccc(Cl)cc1`, which outcome is on record?
Answer: inactive

Question: `Cl/C=C\C[N+]12CN3CN(CN(C3)C1)C2` was tested. Which AC50 did it give?
Answer: 11.6 µM (active)

Question: `CCOC(=O)Nc1cccc(OC(=O)Nc2ccccc2)c1` was tested. Which outcome did it give?
Answer: inactive

Question: `C=CC(=O)OCCCCCC(C)C` was tested. Which outcome did it give?
Answer: inactive

Question: Which outcome does the source give for `C=CC#N` here?
Answer: inactive

Question: For `N#CN=C(N)N`, which outcome is on record?
Answer: inactive

Question: `Cc1ccc(N)cc1Cl` was tested. Which AC50 did it give?
Answer: 15.3 µM (active)

Question: Which outcome does the source give for `C=C(C)C#N` here?
Answer: inactive

Question: Which outcome does the source give for `CCC(C)(C)c1ccc(O)c(C(C)(C)CC)c1` here?
Answer: inactive

Question: Which AC50 does the source give for `Fc1ccc(C2(Cn3cncn3)OC2c2ccccc2Cl)cc1` (stereo not drawn) here?
Answer: 27.3 µM (active)

Question: Which outcome does the source give for `CC(C#N)CCC#N` (stereo not drawn) here?
Answer: inactive

Question: How did the outcome turn out when `NNC(=S)NN` was run?
Answer: inactive

Question: With `CCOP(=S)(OCC)SCSP(=S)(OCC)OCC` as the molecule, how does the AC50 read?
Answer: 9.13 µM (active)

Question: For `Clc1ccc(C2(Cn3cncn3)CC(Br)CO2)c(Cl)c1` (stereo not drawn), which AC50 is on record?
Answer: 56.4 µM (active)

Question: With `C[C@H]1CCCC(=O)CCC/C=C/c2cc(O)cc(O)c2C(=O)O1` as the molecule, how does the AC50 read?
Answer: 0.24 µM (active)

Question: How did the outcome turn out when `CC(=O)[O][Hg][c]1ccccc1` was run?
Answer: inactive

Question: With `CC1(C)Cc2cccc(O)c2O1` as the molecule, how does the outcome read?
Answer: inactive

Question: `CC(C)C1CCC(Cc2ccc(Cl)cc2)C1(O)Cn1cncn1` (stereo not drawn) was tested. Which AC50 did it give?
Answer: 11.7 µM (active)

Question: For `COc1cc(OC)nc(NC(=O)NS(=O)(=O)c2ncccc2C(=O)N(C)C)n1`, which outcome is on record?
Answer: inactive

Question: Which outcome does the source give for `OCc1ccco1` here?
Answer: inactive

Question: How did the outcome turn out when `CC(C)c1cccc(C(C)C)c1O` was run?
Answer: inactive

Question: With `c1cc[c]([Hg][c]2ccccc2)cc1` as the molecule, how does the outcome read?
Answer: inactive

Question: How did the outcome turn out when `CCN1CCC2(CC1)COc1cc3c(cc12)N(C(=O)c1ccc(-c2ccc(-c4nnc(C)o4)cc2C)cc1)CC3` was run?
Answer: inactive

Question: How did the AC50 turn out when `COP(=S)(OC)Oc1ccc(Sc2ccc(OP(=S)(OC)OC)cc2)cc1` was run?
Answer: 48.4 µM (active)

The molecules below were run against Estrogen receptor beta (Homo sapiens) (UniProt Q92731) (assay: OT_ER_ERbERb_0480: Odyssey Thera (OT) 8-hour HEK293T Protein-Complementation Assay for Estrogen Receptor-beta/-beta Homodimer (AID 2283357);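 note: active means signal gain over DMSO baseline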).
Procedure, shortened: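 Readout: increase in mean fluorescence intensity (nucleus for agonists; nucleus plus cytoplasm for antagonists) relative to DMSO, from a reporter-fragment complementation of human ER-beta LBD homodimer in HEK293T cells dosed 8 hours.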

Estrogen receptor beta (Homo sapiens), sequence (Q92731 whole entry, looked up, the tested form may be a part): as above

Question: Which outcome does the source give for `BrCCBr` here?
Answer: inactive

Question: With `CCOP(=S)(OCC)Oc1nc(Cl)c(Cl)cc1Cl` as the molecule, how does the AC50 read?
Answer: 58.9 µM (active)

Question: For `Clc1ccc(COC(Cn2ccnc2)c2ccc(Cl)cc2Cl)cc1` (stereo not drawn), which outcome is on record?
Answer: inactive

Question: With `COc1ccc(C=O)cc1OC` as the molecule, how does the outcome read?
Answer: inactive

Question: How did the outcome turn out when `COC(=O)c1sccc1S(=O)(=O)NC(=O)Nc1nc(C)nc(OC)n1` was run?
Answer: inactive

Question: With `Cn1sc(Cl)cc1=O` as the molecule, how does the outcome read?
Answer: inactive

Question: With `C=C(C)C(=O)[O][Sn]([CH2]CCC)([CH2]CCC)[CH2]CCC` as the molecule, how does the outcome read?
Answer: inactive

Question: With `Cc1ccc2ccccc2c1C` as the molecule, how does the outcome read?
Answer: inactive

Question: `CNC(=O)O/N=C/C(C)(C)S(C)=O` (stereo not drawn) was tested. Which outcome did it give?
Answer: inactive

Question: With `CC(C)(c1ccccc1)c1ccc(O)c(C(C)(C)c2ccccc2)c1` as the molecule, how does the AC50 read?
Answer: 2.61 µM (active)

Question: With `CCC(=O)C(CC(C)N(C)C)(c1ccccc1)c1ccccc1` (stereo not drawn) as the molecule, how does the outcome read?
Answer: inactive

Question: Which outcome does the source give for `O=S(=O)(c1ccc(Cl)cc1)c1ccc(Cl)cc1` here?
Answer: inactive

Question: `Cl/C=C\C[N+]12CN3CN(CN(C3)C1)C2` was tested. Which outcome did it give?
Answer: inactive

Question: For `CCOC(=O)Nc1cccc(OC(=O)Nc2ccccc2)c1`, which outcome is on record?
Answer: inactive

Question: Which outcome does the source give for `C=CC(=O)OCCCCCC(C)C` here?
Answer: inactive

Question: `C=CC#N` was tested. Which outcome did it give?
Answer: inactive

Question: Which outcome does the source give for `N#CN=C(N)N` here?
Answer: inactive

Question: For `Cc1ccc(N)cc1Cl`, which outcome is on record?
Answer: inactive

Question: With `C=C(C)C#N` as the molecule, how does the outcome read?
Answer: inactive

Question: For `CCC(C)(C)c1ccc(O)c(C(C)(C)CC)c1`, which outcome is on record?
Answer: inactive

Question: How did the AC50 turn out when `Fc1ccc(C2(Cn3cncn3)OC2c2ccccc2Cl)cc1` (stereo not drawn) was run?
Answer: 14.9 µM (active)

Question: With `CC(C#N)CCC#N` (stereo not drawn) as the molecule, how does the outcome read?
Answer: inactive

Question: Which outcome does the source give for `NNC(=S)NN` here?
Answer: inactive

Question: Which AC50 does the source give for `CCOP(=S)(OCC)SCSP(=S)(OCC)OCC` here?
Answer: 14.7 µM (active)

Question: With `Clc1ccc(C2(Cn3cncn3)CC(Br)CO2)c(Cl)c1` (stereo not drawn) as the molecule, how does the outcome read?
Answer: inactive

Question: `C[C@H]1CCCC(=O)CCC/C=C/c2cc(O)cc(O)c2C(=O)O1` was tested. Which AC50 did it give?
Answer: 0.0845 µM (active)

Question: Which outcome does the source give for `CC(=O)[O][Hg][c]1ccccc1` here?
Answer: inactive

Question: `CC1(C)Cc2cccc(O)c2O1` was tested. Which outcome did it give?
Answer: inactive

Question: How did the outcome turn out when `CC(C)C1CCC(Cc2ccc(Cl)cc2)C1(O)Cn1cncn1` (stereo not drawn) was run?
Answer: inactive

Question: `COc1cc(OC)nc(NC(=O)NS(=O)(=O)c2ncccc2C(=O)N(C)C)n1` was tested. Which outcome did it give?
Answer: inactive

Question: For `OCc1ccco1`, which outcome is on record?
Answer: inactive

Question: How did the outcome turn out when `CC(C)c1cccc(C(C)C)c1O` was run?
Answer: inactive

Question: For `CCN1CCC2(CC1)COc1cc3c(cc12)N(C(=O)c1ccc(-c2ccc(-c4nnc(C)o4)cc2C)cc1)CC3`, which outcome is on record?
Answer: inactive

Question: How did the outcome turn out when `COP(=S)(OC)Oc1ccc(Sc2ccc(OP(=S)(OC)OC)cc2)cc1` was run?
Answer: inactive

Each molecule was assayed against human Peroxisome Proliferator-activated Receptor alpha (PPARa), PPARA (gene 5465) (UniProt Q07869) (assay: NVS_NR_hPPARa: NovaScreen (NVS) Nuclear Receptor Binding Assay for human Peroxisome Proliferator-activated Receptor alpha (PPARa) (AID 2283359);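 note: activity means loss of TR-FRET signal versus DMSO baseline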).
Procedure, shortened: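 Cell-free binding assay with extracted human protein, read by TR-FRET 1 h after chemical dosing. Loss of signal relative to DMSO baseline indicates binding. Primary screen used duplicate single concentration (25 uM); actives followed up in concentration series.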

human Peroxisome Proliferator-activated Receptor alpha (PPARa), PPARA (gene 5465), sequence (Q07869 whole entry, looked up): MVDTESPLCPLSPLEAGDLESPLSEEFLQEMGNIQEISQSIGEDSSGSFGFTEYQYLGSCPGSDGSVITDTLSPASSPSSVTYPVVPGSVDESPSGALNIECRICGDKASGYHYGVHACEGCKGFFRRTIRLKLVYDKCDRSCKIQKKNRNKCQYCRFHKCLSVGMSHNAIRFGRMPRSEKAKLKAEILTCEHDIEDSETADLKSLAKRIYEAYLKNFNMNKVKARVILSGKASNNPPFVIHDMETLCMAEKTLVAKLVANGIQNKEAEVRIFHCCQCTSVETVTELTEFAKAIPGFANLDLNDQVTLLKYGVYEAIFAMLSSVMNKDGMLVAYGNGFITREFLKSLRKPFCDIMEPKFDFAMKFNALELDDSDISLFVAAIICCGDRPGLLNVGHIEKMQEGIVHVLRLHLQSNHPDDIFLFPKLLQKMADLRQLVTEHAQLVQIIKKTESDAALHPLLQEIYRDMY

Question: For `Clc1ccc(COC(Cn2ccnc2)c2ccc(Cl)cc2Cl)cc1` (stereo not drawn), which AC50 is on record?
Answer: 39.8 µM (active)

Question: How did the outcome turn out when `C=C(C)C(=O)[O][Sn]([CH2]CCC)([CH2]CCC)[CH2]CCC` was run?
Answer: inactive

Question: `CC(C)(c1ccccc1)c1ccc(O)c(C(C)(C)c2ccccc2)c1` was tested. Which outcome did it give?
Answer: inactive

Question: `COP(=S)(OC)Oc1ccc(Sc2ccc(OP(=S)(OC)OC)cc2)cc1` was tested. Which AC50 did it give?
Answer: 12.7 µM (active)
